# Screens: PubChem, University of Kansas High Throughput Screening Laboratory
# Sampled rows, rich in hits. Any-hit rate of the full collection: about 3.5%.
# mHTT CaM bind = disrupts binding of mutant huntingtin to calmodulin; P42858; AlphaScreen His-mHTT/GST-CaM binding, luminescence; inhibition, % at 15 µM; 190,000 tested, 3.6% active; AID 1671202;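 note: 0% = both proteins with DMSO and 100% = one protein alone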
# Pf apPOL block = Pf-apPOL DNA polymerase inhibition; Recombinant Pf-apPOL, molecular beacon fluorescence, 1.5 h; inhibition, % at 10 µM; 210,000 tested, 0.25% active; AID 1794808
# An asterisk follows results filed as active; . = no result given; ! = not confirmed by another sample. Cut-off read from the data, not from the text of the source: active = inhibition above about 50%; inactive = the rest.
SMILES,mHTT CaM bind,Pf apPOL block
CC(C)Cn1cc2c3c(cccc31)CN(C(=O)c1ccccn1)CC2,88*,-5
CC(=O)Nc1ccc(C(=O)NCc2ccc(F)c(Cl)c2)c(N2CCCCC2)c1,99*,1
COc1ccc(C(=O)NCCC(=O)NC2CCCCC2C)cc1OC (stereo unspecified),3,-4
Cc1cccc(C(=O)N2CCC(=O)N([C@H](COCc3cccc(Cl)c3)Cc3ccccc3)CC2)c1,99*,1
COc1ccccc1C1NC(=O)NC(C)=C1C(=O)Nc1ccc(F)c(F)c1 (stereo unspecified),6,0
COc1ccc(C)cc1S(=O)(=O)NC1CNC(=O)C1 (stereo unspecified),-14,-4
COc1ccc(Nc2nc(-c3cccc([N+](=O)[O-])c3)cs2)cc1,84*,2
O=C(Nc1ccc(Cl)cc1)N(Cc1cccnc1)Cc1ccccc1Cl,2,-14
O=C(Nc1cc(F)cc(F)c1)C1CC(=O)N(c2ccc3c(c2)CCN3C(=O)C2CC2)C1 (stereo unspecified),-2,-2
Cc1ccccc1C(=O)N1CCC(C(=O)N2CCN(c3ccccc3)CC2)CC1,3,2
COCCNC(=O)C1Cc2ccccc2N2CCN(c3ccccc3F)CC12 (stereo unspecified),5,0
COc1cccc(CNC(=O)C2(C)CCCN(C(=O)Nc3cc(OC)cc(OC)c3)C2)c1 (stereo unspecified),3,10
Cc1cc(C)c(OCC(O)Cn2cnc3cc(C)c(C)cc32)c(C)c1 (stereo unspecified),85*,2
O=C(c1ccsc1)N1CCCC(c2ccnc(Nc3cccc(F)c3)n2)C1 (stereo unspecified),67*,-2
COc1ccccc1CC(=O)Nc1ccc(-c2nnc3n2CCCCC3)cc1,4,-2
CC(C)CC1=NN2C(=N)/C(=C/c3ccc(Cl)cc3)C(=O)N=C2S1,1,-9
Cc1ccc(OCCOc2cccc(C=O)c2)cc1,-5,-3
Cc1cc(NC(=O)N2CCn3cccc3C2C(C)C)ccc1Br (stereo unspecified),99*,1
O=C1C(Nc2ccc(Br)cc2)=C(N2CCCCC2)C(=O)c2ccccc21,95*,11
CCN1C(=O)c2cccc3c(NC(=O)c4ccccc4[N+](=O)[O-])ccc1c23,2,1
COc1ccc(NC(=O)C2CCCN(C(=O)c3cccc(C(F)(F)F)c3)C2)cc1Cl (stereo unspecified),32,2
Cc1nc(C)c2c(n1)N(CC1CCCCC1)C(=O)CC2,6,50*
CS(=O)(=O)N1CCN(c2ccc([N+](=O)[O-])c(NCc3ccccc3)c2)CC1,8,-7
Cc1[nH]c(C(=O)N2CCC(CC(=O)NCCc3c[nH]c4ccccc34)CC2)c(C)c1C,90*,-3
CC1=C(C#N)C(c2ccsc2)c2nc(N)oc2N1 (stereo unspecified),-6,.
SMILES,mHTT CaM bind,Pf apPOL block
Cc1cc(NC(=O)COc2ccccc2)nn1-c1ccc(Cl)cc1,-3,-4
Nc1ccc(Nc2ccc([N+](=O)[O-])cc2)cc1,52*,-5
Oc1ccc(C2=Nn3c(nnc3-c3cccc(F)c3)SC2)cc1O,39,-1
CCC(NS(=O)(=O)c1cc(Cl)ccc1OC)C12CC3CC(CC(C3)C1)C2 (stereo unspecified),-6,-18
CCOc1ccc(C(O)c2nccn2C)cc1 (stereo unspecified),-2,1
CC(C)C(=O)N1CCc2c(c(C(=O)NCc3ccc(Cl)cc3)nn2C)C1,71*,-6
Cc1n[nH]c(C)c1S(=O)(=O)N1CCC(C(=O)NCCc2ccc(Cl)cc2)CC1,5,-2
O=C1Nc2ccc3cn[nH]c3c2C1=O,7,.
Cc1cc(C)cc(-n2ccnc(NC(=O)Nc3ccccc3)c2=O)c1,2,-4
COc1ccc(NC(=O)c2cc3n(n2)C(C(F)(F)F)CC(c2ccc(Cl)cc2)N3)cc1 (stereo unspecified),8,-2
Cc1cccc(C(=O)N2N=C(c3ccc(Cl)cc3)CC2(O)C(F)(F)F)c1 (stereo unspecified),89*,-7
CN(CC(=O)NCc1cccnc1)S(=O)(=O)c1ccc2[nH]c3c(c2c1)CCCC3,21,-5
CNC(=O)N1CCCC(c2cccc(C(=O)NCc3ccc(C(F)(F)F)cc3)c2)C1 (stereo unspecified),64*,-7
COc1cc(/C=C2\C(=O)NN(c3cccc(Br)c3)C2=O)cc(Cl)c1OC(C)C,84*,-4
O=C1OC(c2ccccc2)(c2ccccc2)c2ccccc21,.,1
CCN(CC)c1ccc(C=Nc2nc3ccccc3n2C)cc1,1,-8
CCN(CC)c1nc2ccccc2c(=O)n1CCC(=O)Nc1cc(C)cc(C)c1,-5,1
Cc1ccc(S(=O)(=O)N2CCCC(C)(C(=O)NCc3ccc(F)cc3)C2)c(C)c1 (stereo unspecified),29,-13
Cc1cc(C)cc(N2CC(C(=O)N(C)Cc3ccccc3)CC2=O)c1 (stereo unspecified),4,-3
COCCNC(=O)c1c[nH]c2ccc(S(=O)(=O)N(C)c3ccc(Cl)cc3)cc2c1=O,50*,-10
Cc1cc(OCC(O)CN2CCN(Cc3ccc4c(c3)OCO4)CC2)ccc1Cl (stereo unspecified),90*,-8
O=C1CC(NC(=O)c2ccc3c(c2)OCO3)CN1 (stereo unspecified),-7,0
CCc1ccc(S(=O)(=O)Nc2ccc(CC(=O)NCc3cccs3)cc2)s1,-16,-5
CC(C)c1ccc(N2CCN(CC(=O)NCc3ccccn3)C2=O)cc1,12,-29
CC(/C=C1\SC(=S)N(CC(=O)O)C1=O)=C\c1ccccc1,.,-2
SMILES,mHTT CaM bind,Pf apPOL block
O=C(Cn1cnc2ccccc2c1=O)NCCn1nc(-c2cccs2)ccc1=O,-2,-2
CC(C)c1ccc(N2CC(C(=O)NC(C)(C)C)CC2=O)cc1 (stereo unspecified),0,1
Cc1nc(-c2cnccn2)nc2c1CCC(=O)N2Cc1ccccn1,99*,-22
COc1cc(/C=C2\C(=O)ON=C2C)cc(Cl)c1OCc1cccc(F)c1,86*,0
CC1(C)COCC(C)(C)N1,-6,.
Brc1ccccc1Nc1ncnc2[nH]ncc12,-2,-10
CC1=NN(c2ccccc2)C(=O)/C1=C\c1cn(-c2ccccc2)nc1-c1ccc(F)cc1,-3,-4
Cc1ccc(C)c(Cc2c(C)nc3c(C(=O)NC(C)C)cnn3c2C)c1,79*,-9
Cc1c(C(=O)NCc2ccco2)oc2ccc(S(=O)(=O)N(C)C3CCCCC3)cc12,16,-5
CCc1ncn2ccnc(N3CCSCC3)c12,5,-7
O=C(c1cc2cn(C3CC3)cc2s1)N1CCOCC1,5,-5
COc1cc(C=C2SC(=S)N(c3ccc4c(c3)OCO4)C2=O)cc(OC)c1OC,17,-5
CC1=NN(C(=O)Cc2ccccc2)C(O)(c2ccc(Br)cc2)C1 (stereo unspecified),16,-1
